Measurements: ChEMBL document CHEMBL1961873, “Compounds: GSK PKIS; Assays: Nanosyn kinase panel” (2012)

Columns and labels:
[1] = molecular target: T1, Ephrin type-B receptor 2 (Homo sapiens) (UniProt P29323); conditions: at 1 µM
T1 sequence (whole entry): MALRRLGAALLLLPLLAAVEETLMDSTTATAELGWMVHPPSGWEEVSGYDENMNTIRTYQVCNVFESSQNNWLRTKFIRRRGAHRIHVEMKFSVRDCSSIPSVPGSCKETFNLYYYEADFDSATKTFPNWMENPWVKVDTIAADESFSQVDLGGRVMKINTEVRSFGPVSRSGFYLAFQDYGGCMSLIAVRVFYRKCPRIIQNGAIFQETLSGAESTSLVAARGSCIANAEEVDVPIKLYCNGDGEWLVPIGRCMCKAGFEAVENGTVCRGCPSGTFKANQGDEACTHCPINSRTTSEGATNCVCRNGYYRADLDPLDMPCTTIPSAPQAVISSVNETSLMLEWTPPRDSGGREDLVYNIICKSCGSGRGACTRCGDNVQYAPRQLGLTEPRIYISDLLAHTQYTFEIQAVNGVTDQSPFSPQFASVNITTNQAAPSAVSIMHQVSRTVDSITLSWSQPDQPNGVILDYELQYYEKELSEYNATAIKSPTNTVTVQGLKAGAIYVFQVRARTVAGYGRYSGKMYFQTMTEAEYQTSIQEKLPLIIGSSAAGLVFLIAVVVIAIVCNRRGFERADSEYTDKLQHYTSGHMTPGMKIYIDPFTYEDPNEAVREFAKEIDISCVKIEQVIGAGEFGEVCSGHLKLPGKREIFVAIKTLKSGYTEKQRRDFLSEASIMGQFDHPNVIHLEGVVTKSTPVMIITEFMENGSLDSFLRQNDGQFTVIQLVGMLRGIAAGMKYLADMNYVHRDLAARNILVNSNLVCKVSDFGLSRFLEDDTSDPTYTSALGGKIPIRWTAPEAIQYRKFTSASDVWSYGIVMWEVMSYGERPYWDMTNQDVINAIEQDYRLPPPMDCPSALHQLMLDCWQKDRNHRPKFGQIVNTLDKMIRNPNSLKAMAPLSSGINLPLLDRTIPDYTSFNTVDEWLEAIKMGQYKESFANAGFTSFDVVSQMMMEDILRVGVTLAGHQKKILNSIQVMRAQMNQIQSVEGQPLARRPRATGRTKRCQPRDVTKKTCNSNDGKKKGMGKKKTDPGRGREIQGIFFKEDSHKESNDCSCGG

[2] = molecular target: T2, Ephrin type-B receptor 3 (Homo sapiens) (UniProt P54753); conditions: at 0.1 µM
T2 sequence (whole entry): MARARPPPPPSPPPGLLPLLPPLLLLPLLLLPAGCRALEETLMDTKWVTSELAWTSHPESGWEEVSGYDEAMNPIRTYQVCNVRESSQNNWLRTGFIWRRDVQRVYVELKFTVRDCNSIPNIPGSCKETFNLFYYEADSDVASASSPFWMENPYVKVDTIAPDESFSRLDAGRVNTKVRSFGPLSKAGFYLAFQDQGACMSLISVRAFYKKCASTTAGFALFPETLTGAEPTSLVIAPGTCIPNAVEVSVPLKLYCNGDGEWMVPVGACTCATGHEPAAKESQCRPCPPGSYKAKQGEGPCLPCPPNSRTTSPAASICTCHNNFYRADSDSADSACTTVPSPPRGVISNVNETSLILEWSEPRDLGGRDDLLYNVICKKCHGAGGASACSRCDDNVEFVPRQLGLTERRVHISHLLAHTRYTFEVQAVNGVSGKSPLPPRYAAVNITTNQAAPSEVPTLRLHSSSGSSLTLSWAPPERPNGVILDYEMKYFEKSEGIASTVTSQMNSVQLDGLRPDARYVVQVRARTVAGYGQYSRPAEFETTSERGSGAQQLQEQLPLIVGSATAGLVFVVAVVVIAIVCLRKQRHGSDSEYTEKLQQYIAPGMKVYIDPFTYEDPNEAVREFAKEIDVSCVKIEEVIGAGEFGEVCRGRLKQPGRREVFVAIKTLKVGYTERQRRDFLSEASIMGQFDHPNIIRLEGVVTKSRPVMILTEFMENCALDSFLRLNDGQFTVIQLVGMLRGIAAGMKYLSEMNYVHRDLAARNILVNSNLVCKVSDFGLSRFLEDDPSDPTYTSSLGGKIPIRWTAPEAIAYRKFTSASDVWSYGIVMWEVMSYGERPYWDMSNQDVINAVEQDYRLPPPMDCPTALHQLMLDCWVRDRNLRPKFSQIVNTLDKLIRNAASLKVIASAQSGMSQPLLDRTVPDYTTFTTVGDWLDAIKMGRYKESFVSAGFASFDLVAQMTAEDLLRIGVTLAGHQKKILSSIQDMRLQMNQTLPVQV

[3] = molecular target: T2, Ephrin type-B receptor 3 (Homo sapiens); conditions: at 1 µM
[4] = molecular target: T3, Ephrin type-B receptor 4 (Homo sapiens) (UniProt P54760); conditions: at 0.1 µM
T3 sequence (whole entry): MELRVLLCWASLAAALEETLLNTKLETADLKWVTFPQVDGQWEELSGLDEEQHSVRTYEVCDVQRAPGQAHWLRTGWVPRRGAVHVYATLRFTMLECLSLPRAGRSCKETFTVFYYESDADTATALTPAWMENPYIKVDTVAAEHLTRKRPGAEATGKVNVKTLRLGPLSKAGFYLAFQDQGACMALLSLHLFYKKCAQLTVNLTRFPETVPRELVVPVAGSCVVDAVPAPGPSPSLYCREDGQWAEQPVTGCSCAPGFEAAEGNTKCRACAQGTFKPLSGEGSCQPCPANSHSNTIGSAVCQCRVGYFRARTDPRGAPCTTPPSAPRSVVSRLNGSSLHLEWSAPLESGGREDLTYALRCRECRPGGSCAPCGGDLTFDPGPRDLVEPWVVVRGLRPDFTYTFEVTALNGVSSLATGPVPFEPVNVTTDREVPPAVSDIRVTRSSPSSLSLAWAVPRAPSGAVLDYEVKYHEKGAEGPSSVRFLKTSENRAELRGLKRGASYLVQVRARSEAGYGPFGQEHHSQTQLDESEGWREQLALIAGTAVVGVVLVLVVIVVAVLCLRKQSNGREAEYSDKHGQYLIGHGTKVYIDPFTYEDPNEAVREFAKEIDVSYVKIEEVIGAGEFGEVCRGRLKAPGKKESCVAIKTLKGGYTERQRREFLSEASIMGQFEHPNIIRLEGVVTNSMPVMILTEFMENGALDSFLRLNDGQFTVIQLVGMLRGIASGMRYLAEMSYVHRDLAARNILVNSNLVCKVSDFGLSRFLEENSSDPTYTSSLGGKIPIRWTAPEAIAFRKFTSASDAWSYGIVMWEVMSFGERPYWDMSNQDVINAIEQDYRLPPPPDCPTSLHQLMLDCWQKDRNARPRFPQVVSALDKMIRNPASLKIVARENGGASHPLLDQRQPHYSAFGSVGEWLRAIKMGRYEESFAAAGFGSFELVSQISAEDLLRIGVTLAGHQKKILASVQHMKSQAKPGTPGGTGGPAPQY

[5] = molecular target: T3, Ephrin type-B receptor 4 (Homo sapiens); conditions: at 1 µM
[6] = molecular target: Receptor tyrosine-protein kinase erbB-2 (Homo sapiens) (UniProt P04626); conditions: at 0.1 µM
Chain of Receptor tyrosine-protein kinase erbB-2 (Homo sapiens) (P04626 whole entry): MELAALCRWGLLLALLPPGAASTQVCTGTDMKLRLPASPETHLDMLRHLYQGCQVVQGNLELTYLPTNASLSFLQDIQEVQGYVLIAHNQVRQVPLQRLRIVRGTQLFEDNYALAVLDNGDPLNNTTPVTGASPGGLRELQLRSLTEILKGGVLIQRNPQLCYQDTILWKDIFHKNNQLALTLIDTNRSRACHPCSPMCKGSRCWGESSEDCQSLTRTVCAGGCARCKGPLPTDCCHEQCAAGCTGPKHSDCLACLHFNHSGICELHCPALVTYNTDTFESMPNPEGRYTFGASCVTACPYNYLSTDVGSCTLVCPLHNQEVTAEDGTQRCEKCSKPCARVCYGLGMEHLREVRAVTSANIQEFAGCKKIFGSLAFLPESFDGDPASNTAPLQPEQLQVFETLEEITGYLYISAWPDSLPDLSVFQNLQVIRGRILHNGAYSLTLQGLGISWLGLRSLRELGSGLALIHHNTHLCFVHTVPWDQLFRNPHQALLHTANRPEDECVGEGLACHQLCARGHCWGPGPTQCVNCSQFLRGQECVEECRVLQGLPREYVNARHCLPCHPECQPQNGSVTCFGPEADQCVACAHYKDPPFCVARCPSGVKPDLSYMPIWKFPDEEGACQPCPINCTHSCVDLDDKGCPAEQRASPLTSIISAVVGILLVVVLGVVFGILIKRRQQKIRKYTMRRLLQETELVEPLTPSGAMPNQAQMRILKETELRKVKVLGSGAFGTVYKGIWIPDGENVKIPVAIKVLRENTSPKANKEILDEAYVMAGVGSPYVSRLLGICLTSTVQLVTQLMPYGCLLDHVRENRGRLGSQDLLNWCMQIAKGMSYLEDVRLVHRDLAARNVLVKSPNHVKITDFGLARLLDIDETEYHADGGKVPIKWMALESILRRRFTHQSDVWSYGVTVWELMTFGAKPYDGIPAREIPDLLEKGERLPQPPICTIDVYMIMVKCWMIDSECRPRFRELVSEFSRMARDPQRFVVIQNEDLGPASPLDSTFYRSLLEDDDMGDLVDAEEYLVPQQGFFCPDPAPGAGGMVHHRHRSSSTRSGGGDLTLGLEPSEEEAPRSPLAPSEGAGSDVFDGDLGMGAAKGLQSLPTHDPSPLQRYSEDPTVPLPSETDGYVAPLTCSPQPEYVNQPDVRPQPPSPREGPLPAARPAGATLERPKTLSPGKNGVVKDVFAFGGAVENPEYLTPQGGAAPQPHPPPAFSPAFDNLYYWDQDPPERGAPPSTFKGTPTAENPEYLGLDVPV

[7] = molecular target: Receptor tyrosine-protein kinase erbB-2 (Homo sapiens) (UniProt P04626); conditions: at 1 µM
[8] = molecular target: Receptor tyrosine-protein kinase erbB-4 (Homo sapiens) (UniProt Q15303); conditions: at 0.1 µM
[9] = molecular target: Receptor tyrosine-protein kinase erbB-4 (Homo sapiens) (UniProt Q15303); conditions: at 1 µM
[10] = molecular target: Tyrosine-protein kinase Fer (Homo sapiens) (UniProt P16591); conditions: at 0.1 µM
Chain of Tyrosine-protein kinase Fer (Homo sapiens) (P16591 whole entry, looked up): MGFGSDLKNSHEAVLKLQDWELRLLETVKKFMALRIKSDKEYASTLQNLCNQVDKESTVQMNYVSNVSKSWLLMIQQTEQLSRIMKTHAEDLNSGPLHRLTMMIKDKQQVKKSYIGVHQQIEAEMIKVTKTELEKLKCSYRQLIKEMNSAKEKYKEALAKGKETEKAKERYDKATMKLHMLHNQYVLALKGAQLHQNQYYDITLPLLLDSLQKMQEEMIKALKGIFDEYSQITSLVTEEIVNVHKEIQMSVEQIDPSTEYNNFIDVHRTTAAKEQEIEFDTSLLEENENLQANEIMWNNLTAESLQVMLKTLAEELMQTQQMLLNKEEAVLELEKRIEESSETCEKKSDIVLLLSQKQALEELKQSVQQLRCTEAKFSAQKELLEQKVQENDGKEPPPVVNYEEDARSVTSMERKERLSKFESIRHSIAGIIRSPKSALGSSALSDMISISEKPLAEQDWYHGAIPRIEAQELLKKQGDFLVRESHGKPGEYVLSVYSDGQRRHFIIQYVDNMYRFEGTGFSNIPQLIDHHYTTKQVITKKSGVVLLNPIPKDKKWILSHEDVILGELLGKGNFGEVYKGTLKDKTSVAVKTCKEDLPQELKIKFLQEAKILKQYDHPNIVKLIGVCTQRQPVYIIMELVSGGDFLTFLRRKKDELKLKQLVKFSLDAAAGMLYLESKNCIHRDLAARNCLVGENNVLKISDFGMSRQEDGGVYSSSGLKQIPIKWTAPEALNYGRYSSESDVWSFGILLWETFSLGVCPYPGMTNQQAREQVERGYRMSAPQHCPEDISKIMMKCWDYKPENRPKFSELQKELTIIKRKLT

[11] = molecular target: Tyrosine-protein kinase Fer (Homo sapiens) (UniProt P16591); conditions: at 1 µM
[12] = molecular target: Tyrosine-protein kinase Fes/Fps (Homo sapiens) (UniProt P07332); conditions: at 0.1 µM
Chain of Tyrosine-protein kinase Fes/Fps (Homo sapiens) (P07332 whole entry): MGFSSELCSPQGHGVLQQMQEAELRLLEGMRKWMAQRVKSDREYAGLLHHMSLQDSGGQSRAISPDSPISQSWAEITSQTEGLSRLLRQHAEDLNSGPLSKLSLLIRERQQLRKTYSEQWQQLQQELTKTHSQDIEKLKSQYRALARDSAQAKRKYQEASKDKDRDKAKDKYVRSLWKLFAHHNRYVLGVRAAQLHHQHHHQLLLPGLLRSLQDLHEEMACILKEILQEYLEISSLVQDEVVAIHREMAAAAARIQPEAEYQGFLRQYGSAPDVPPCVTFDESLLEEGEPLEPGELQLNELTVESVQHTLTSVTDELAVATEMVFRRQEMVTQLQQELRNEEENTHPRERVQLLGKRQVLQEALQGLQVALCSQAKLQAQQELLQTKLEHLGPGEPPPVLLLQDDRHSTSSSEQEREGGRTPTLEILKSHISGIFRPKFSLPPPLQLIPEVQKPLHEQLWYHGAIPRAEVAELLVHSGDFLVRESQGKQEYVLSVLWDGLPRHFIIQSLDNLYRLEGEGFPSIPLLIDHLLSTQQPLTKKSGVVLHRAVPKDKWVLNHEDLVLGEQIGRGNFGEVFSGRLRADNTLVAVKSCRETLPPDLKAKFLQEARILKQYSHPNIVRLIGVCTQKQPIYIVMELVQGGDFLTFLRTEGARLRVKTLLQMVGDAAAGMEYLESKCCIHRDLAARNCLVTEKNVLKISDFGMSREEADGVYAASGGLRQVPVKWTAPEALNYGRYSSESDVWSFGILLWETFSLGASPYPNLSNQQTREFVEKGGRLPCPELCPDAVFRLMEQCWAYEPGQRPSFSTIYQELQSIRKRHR

[13] = molecular target: Tyrosine-protein kinase Fes/Fps (Homo sapiens) (UniProt P07332); conditions: at 1 µM
[14] = molecular target: Fibroblast growth factor receptor 1 (Homo sapiens) (UniProt P11362); conditions: at 0.1 µM
[15] = molecular target: Fibroblast growth factor receptor 2 (Homo sapiens) (UniProt P21802); conditions: at 0.1 µM
Chain of Fibroblast growth factor receptor 2 (Homo sapiens) (P21802 22-821 limits assumed): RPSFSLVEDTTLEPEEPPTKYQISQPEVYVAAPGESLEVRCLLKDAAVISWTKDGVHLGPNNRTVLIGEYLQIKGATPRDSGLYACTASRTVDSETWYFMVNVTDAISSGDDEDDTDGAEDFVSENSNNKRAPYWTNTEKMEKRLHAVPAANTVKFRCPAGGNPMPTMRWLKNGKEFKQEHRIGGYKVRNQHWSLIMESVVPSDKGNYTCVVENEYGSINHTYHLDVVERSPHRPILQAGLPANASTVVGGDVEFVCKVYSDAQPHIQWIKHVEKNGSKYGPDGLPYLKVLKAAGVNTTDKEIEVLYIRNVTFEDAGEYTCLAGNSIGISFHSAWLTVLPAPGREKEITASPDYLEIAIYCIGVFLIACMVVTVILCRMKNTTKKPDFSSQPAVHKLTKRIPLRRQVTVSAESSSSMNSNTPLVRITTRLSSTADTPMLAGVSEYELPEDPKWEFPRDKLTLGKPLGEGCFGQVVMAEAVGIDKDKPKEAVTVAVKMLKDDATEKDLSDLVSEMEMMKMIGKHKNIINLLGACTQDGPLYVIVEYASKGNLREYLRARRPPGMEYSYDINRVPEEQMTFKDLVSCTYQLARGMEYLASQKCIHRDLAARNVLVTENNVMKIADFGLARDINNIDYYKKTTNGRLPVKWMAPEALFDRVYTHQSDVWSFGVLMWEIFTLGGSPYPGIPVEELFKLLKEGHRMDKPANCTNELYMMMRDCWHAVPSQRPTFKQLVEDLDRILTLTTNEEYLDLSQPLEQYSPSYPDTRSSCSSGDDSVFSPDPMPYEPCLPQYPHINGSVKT

[16] = molecular target: Fibroblast growth factor receptor 2 (Homo sapiens) (UniProt P21802); conditions: at 1 µM
[17] = molecular target: Fibroblast growth factor receptor 3 (Homo sapiens) (UniProt P22607); conditions: at 0.1 µM
Chain of Fibroblast growth factor receptor 3 (Homo sapiens) (P22607 23-806 limits assumed): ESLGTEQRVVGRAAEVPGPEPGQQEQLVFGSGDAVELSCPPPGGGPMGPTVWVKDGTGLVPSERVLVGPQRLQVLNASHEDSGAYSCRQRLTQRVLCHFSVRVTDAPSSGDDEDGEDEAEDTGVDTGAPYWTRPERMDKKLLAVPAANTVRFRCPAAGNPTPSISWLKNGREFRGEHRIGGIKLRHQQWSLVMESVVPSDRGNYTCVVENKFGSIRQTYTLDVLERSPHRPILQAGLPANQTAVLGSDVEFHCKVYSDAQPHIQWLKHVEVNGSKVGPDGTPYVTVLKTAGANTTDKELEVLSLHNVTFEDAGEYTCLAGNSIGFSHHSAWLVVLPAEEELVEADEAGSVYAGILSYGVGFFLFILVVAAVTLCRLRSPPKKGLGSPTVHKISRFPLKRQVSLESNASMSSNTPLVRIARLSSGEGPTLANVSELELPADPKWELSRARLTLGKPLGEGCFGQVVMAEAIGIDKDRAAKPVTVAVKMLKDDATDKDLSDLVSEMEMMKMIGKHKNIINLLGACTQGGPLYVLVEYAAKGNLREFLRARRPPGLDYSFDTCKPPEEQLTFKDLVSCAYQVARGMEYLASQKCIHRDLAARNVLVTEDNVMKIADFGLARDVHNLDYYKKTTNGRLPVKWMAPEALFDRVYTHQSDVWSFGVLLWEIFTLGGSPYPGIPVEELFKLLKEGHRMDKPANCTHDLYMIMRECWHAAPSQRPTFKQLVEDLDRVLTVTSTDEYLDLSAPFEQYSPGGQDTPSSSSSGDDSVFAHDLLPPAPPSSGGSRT

[18] = molecular target: Fibroblast growth factor receptor 3 (Homo sapiens) (UniProt P22607); conditions: at 1 µM
[19] = molecular target: Fibroblast growth factor receptor 4 (Homo sapiens) (UniProt P22455); conditions: at 0.1 µM;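 further: values are mean percent inhibition of FGFR4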
[20] = molecular target: Fibroblast growth factor receptor 1 (Homo sapiens) (UniProt P11362); conditions: at 1 µM

| SMILES | inhibition [1] [%] | inhibition [2] [%] | inhibition [3] [%] | inhibition [4] [%] | inhibition [5] [%] | inhibition [6] [%] | inhibition [7] [%] | inhibition [8] [%] | inhibition [9] [%] | inhibition [10] [%] | inhibition [11] [%] | inhibition [12] [%] | inhibition [13] [%] | inhibition [14] [%] | inhibition [15] [%] | inhibition [16] [%] | inhibition [17] [%] | inhibition [18] [%] | inhibition [19] [%] | inhibition [20] [%] |
| --- | --- | --- | --- | --- | --- | --- | --- | --- | --- | --- | --- | --- | --- | --- | --- | --- | --- | --- | --- | --- |
| Cc1cc(-c2ccccn2)cc(C)c1/C=C/c1cncc(-c2nn[nH]n2)c1 | 12.8 | 2.22 | 4.35 | 1.86 | 4.98 | -0.2 | 8.13 | 8.8 | 21.3 | -0.04 | 2.12 | 3.53 | 5.62 | 1.35 | 4.22 | 7.33 | 5.34 | 4.82 | 2.42 | – |
| FC(F)(F)c1ccc(-c2nn3ncccc3c2-c2ccnc(Nc3ccc4c(c3)OCCO4)n2)cc1 | 36.7 | -5.93 | -4.69 | 0.48 | 10.2 | 3.02 | 12.5 | 6.46 | 43.5 | 7.67 | 12.1 | -0.13 | 1.22 | 7.55 | 6.74 | 11.1 | 6.49 | 6.94 | 6.29 | 6.28 |
| CC(C)c1ccc2c(c1)NC(=O)/C2=N/Nc1ccc(S(N)(=O)=O)cc1 | 3.71 | 0.49 | 1.76 | 1.07 | 0.29 | 3 | 2.17 | 1.45 | 2.39 | 0.16 | 1 | 0.91 | -0.14 | 3.46 | 0.48 | 5.04 | 1.14 | 3.91 | 2.58 | -0.01 |
| N#Cc1c(NC(=O)c2ccccc2F)sc2c1CCCC2 | -0.34 | 3.63 | 0.77 | -2.29 | 0.07 | -3.55 | 1.39 | -2.08 | 0.66 | -1.19 | 1.99 | -0.84 | -1.66 | -6.27 | -3.13 | -2.53 | -2.94 | -1.6 | 1.12 | -0.77 |
| COC(=O)c1ccc2c(c1)C(=Cc1cc(Br)c(O)c(Br)c1)C(=O)N2 | 7.02 | 2.1 | 3.26 | 2.41 | 3.68 | -0.98 | 3.44 | 3.22 | 14.2 | -1.52 | 7.48 | 3.27 | 4.01 | 3.15 | 7.19 | 8.86 | 8.03 | 5.51 | 4.35 | 6.87 |
| CN1CCN(C(=O)c2ccc(NC(=O)Nc3ccc(N(C)c4ccnc(Nc5ccc(CS(C)(=O)=O)cc5)n4)cc3)cc2)CC1 | 34.3 | 2.73 | 3.2 | 2.21 | 11 | 0.08 | 3.94 | 7.39 | 17.1 | 16.2 | 63.9 | 7.35 | 43.4 | 0.94 | 6.7 | 12.8 | 4.9 | 5.11 | 4.73 | 4.44 |
| OCc1ccc(-c2nc(-c3ccccn3)c(-c3ccc4c(c3)OCO4)[nH]2)cc1 | 11.4 | 5.72 | 3.87 | 4.58 | 4.09 | 0.45 | -3.06 | 11.6 | 12.7 | 2.2 | 5.49 | 3.6 | 4.6 | 5.91 | 5.49 | 10.1 | 6.26 | 7.28 | 0.04 | 5.71 |
